# In ChEMBL document CHEMBL1157539, “Thousands of chemical starting points for antimalarial lead identification” (Nature, 2010):
# Test system: Plasmodium falciparum
# Assay: GSK_TCMDC: Inhibition of Plasmodium falciparum Dd2 in whole red blood cells, using parasite LDH activity as an index of growth. Test compounds present at 2uM
# Type: functional
row,SMILES,Inhibition
1,CCCc1ccc(S(=O)(=O)NC2CCN(c3ccnc(Nc4ccc(F)cc4)n3)C2)cc1 (stereo unspecified),56%
2,O=C(Nc1nc2cc(S(=O)(=O)NCCc3ccc(F)cc3)ccc2n1CCCn1ccnc1)c1ccc(Cl)cc1.O=C(O)C(F)(F)F,55%
3,O=C(Nc1cccc(-c2ccc(-c3nc4cc(C(F)(F)F)ccc4[nH]3)s2)c1)c1c[nH]cn1,36%
4,CN(C)CC1CCCN1Cc1ccccc1-c1cnn(C)c(=O)c1Oc1cccc(C#N)c1.O=C(O)C(F)(F)F (stereo unspecified),15%
5,Cc1ccc(Cc2cnc(CN3CCCCC3)c(O)c2)cc1.Cl,75%
6,COc1ccc(Cl)cc1S(=O)(=O)Nc1cccc(CCN2CCC(N3CCCCC3)CC2)c1,9%
7,Cc1nc2c(c(O)c1Cl)-c1ccc(Oc3cccc(C(F)(F)F)c3)cc1C2=O,97%
8,Cc1cc(N(C)C)nc(Nc2ccc(NC(=O)C3CCCCC3)cc2)n1,68%
9,CN(C)CCOc1cc(NC(=O)Nc2ccc(-c3ccncc3)c(C(F)(F)F)c2)ccc1Cl,79%
10,Cc1cc(OCCCN2CCC(NS(=O)(=O)c3ccc(Cl)c(Cl)c3)C2)c2ccccc2n1 (stereo unspecified),37%
11,Cc1noc(C)c1-c1cccc(CNCc2cccc(-c3ccc(-c4nc5ccccc5[nH]4)s3)c2)c1.O=C(O)C(F)(F)F,29%
12,COc1ccc(C(=O)Nc2cc(Br)c3c(c2)CNCC3)cc1C(F)(F)F.Cl,4%
13,COc1ccc(CNCc2ccccc2)cc1-c1ccc(S(=O)(=O)NCCN2CCCC2)c(C)c1.O=C(O)C(F)(F)F,50%
14,CCc1cn2c3c(cc(C(=O)N[C@@H](Cc4cc(F)cc(F)c4)[C@H](O)CNC4CCOCC4)cc13)N(C)S(=O)(=O)CC2.O=CO,98%
15,O=C(O)C(F)(F)F.O=[N+]([O-])c1cccc(CNC2CCN(Cc3ccc(-c4ccccc4)cc3)CC2)c1,96%
16,CC(C)(C)c1cc(C(=O)N2CCN(c3cnccn3)CC2)n(Cc2ccccc2)n1,33%
17,Cc1[nH]c(C)c(-c2ccc(Nc3ccc(C(F)(F)F)cn3)cc2)c(=O)c1Br,98%
18,N=C(N)Nc1nc(-c2cccc(NCCCCCCCCON3C(N)=NC(N)=NC34CCCCC4)c2)cs1.O=C(O)C(F)(F)F,42%
19,Cc1nc(N)nc(N)c1-c1ccc2ccccc2c1,2%
20,Cc1sc(CNCCCNc2cc(=O)c3ccccc3[nH]2)c(C(F)(F)F)c1C.Cl,70%
21,Cn1nccc1C(=O)NCCNCc1ccc(-c2cccc(-c3nc4cc(F)ccc4[nH]3)c2)cc1.O=C(O)C(F)(F)F,98%
22,COc1cc2ccccc2cc1CNCCCCCCNCc1cc2ccccc2cc1OC.CS(=O)(=O)O,24%
23,COc1ccccc1N(C)CCNc1cc(C)nc(Nc2ccc(C)cc2)n1,25%
24,O=C(C=Cc1cn(-c2ccccc2)nc1-c1cccs1)N1CCN(c2ccncc2)CC1,61%
25,O=C(/C=C/c1ccc(Cl)c(Cl)c1)NCCCCCN1CCCC(C(=O)Nc2ccc(Cl)c(Cl)c2)C1 (stereo unspecified),11%
26,CCCNC(=O)C1CCN(C(c2ccc(Cl)cc2)c2ccc(Cl)cc2)CC1,96%
